Experimental data reported in PubChem BioAssay (NCATS).
Results filed as inconclusive are left out. Active and inactive are the calls of the source. Unless noted, calls come from the whole dose curve; as a rule, active = well fitted cell-killing curve with a large enough effect; inconclusive = small, poorly fitted or top-dose-only effect; inactive = flat fitted curve, though single readings scatter.

How the values were obtained:
[1] = Cell Viability - LYMP2-025 (AID 976);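 note: series mostly up to about 92 µM; plate controls were DMSO only for no effect and tetraoctylammonium bromide control for full effect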
How it was run: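 Cytotoxicity read as loss of intracellular ATP (luciferase luminescence) after 24 h compound treatment at 37 C. Uses LYMP2-025 lymphoblastoid cells in 1536-well format; Hill-equation modelling gives AC50; tetraoctylammonium bromide as positive control.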

[2] = Cell Viability - LYMP2-002 (AID 977);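 note: series mostly up to about 92 µM; plate controls were DMSO only for no effect and 92 µM tetraoctylammonium bromide for full effect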
How it was run: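 Human lymphoblastoid cells, 2500/well, complete medium; 5 h 37 C settle; compound 24 h 37 C; CellTiter-Glo, 30 min RT; luminescence. Decrease in ATP = cytotoxicity; AC50 via Hill equation.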

[3] = Cell Viability - LYMP2-007 (AID 979);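 note: cells exposed to compound for 24 h before reading; 0% = DMSO only and the negative end = 92 µM tetraoctylammonium bromide; nearly all actives have a fitted effect of over 60% in size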
How it was run: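 AC50 values come from Hill-equation fits of luminescent intracellular ATP (CellTiter-Glo, 30 min, room temperature) following 24 h compound exposure at 37 C. Cells: LYMP2-007 lymphoblastoid line, 2500 per well, in complete culture medium.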

[4] = Cell Viability - LYMP2-008 (AID 980); note: % is set by controls: 0 for no effect and ±100 for the full control effect; nearly all actives have a fitted effect of over 60% in size
How it was run: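 Cytotoxicity determined from ATP-dependent luciferase luminescence (CellTiter-Glo) following 24 h compound exposure of human lymphoblastoid LYMP2-008 cells at 37 C. Concentration-response data fitted to the Hill equation to give AC50.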

[5] = Cell Viability - LYMP2-010 (AID 981); note: % is set by controls: 0 for no effect and ±100 for the full control effect; nearly all actives have a fitted effect of over 55% in size
How it was run: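 CellTiter-Glo ATP luminescence measured cytotoxicity after 24 h compound exposure at 37 C. LYMP2-010 cells were seeded at 2500/well, with tetraoctylammonium bromide as control; concentration-response curves gave AC50 values by the Hill equation.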

[6] = Cell Viability - LYMP2-012 (AID 982);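 note: cellular ATP by luciferase luminescence where a drop means cytotoxicity; cells exposed to compound for one day before reading; 0% = DMSO only and full loss = 92 µM tetraoctylammonium bromide; nearly all actives have a fitted effect of over 55% in size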
[7] = Cell Viability - LYMP2-014 (AID 983);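 note: series mostly up to about 92 µM; plate controls were DMSO only for no effect and 92 µM tetraoctylammonium bromide for full effect; nearly all actives have a fitted effect of over 50% in size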
How it was run: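 Intracellular ATP loss, read by luciferase luminescence, measures acute cytotoxicity after 24 h compound exposure of lymphoblastoid LYMP2-014 cells (2500/well, 37 C). Concentration-response data fitted to the Hill equation for AC50.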

[8] = Cell Viability - LYMP2-016 (AID 984); note: % is set by controls: 0 for no effect and ±100 for the full control effect; nearly all actives have a fitted effect of over 55% in size
How it was run: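 Concentration-dependent ATP depletion measured in LYMP2-016 lymphoblastoid cells, 24 h, 37 C; luciferase-based luminescent detection; Hill-equation AC50.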

[9] = Cell Viability - LYMP2-018 (AID 985);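 note: plate controls were DMSO only for no effect and tetraoctylammonium bromide at 92 µM for full effect; nearly all actives have a fitted effect of over 50% in size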
How it was run: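 Viability read as CellTiter-Glo luminescence (cellular ATP) after 24 hr compound exposure at 37 C of 2500 LYMP2-018 lymphoblastoid cells/well, pre-plated 5 hr. Hill-equation modelling gave AC50.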

[10] = Cell Viability - LYMP2-020 (AID 986);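 note: series mostly up to about 92 µM; plate controls were DMSO only for no effect and tetraoctylammonium bromide at 92 µM for full effect; nearly all actives have a fitted effect of over 55% in size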
How it was run: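 Cytotoxicity in qHTS format: luminescent ATP readout from CellTiter-Glo after 24 h compound exposure at 37 C in complete medium. LYMP2-020 lymphoblastoid cells were seeded at 2500/well; concentration-response data fitted to the Hill equation for AC50.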

[11] = Cell Viability - LYMP2-022 (AID 987)
How it was run: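 Cytotoxicity read as decreased cellular ATP (CellTiter-Glo luminescence, 30 min room temperature) after 24 hours compound exposure of 2500 lymphoblastoid LYMP2-022 cells/well at 37 C. Concentration-response data fitted with standard Hill equation for AC50.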

[12] = Cell Viability - LYMP2-024 (AID 988);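 note: plate controls were DMSO only for no effect and 92 µM tetraoctylammonium bromide for full effect; nearly all actives have a fitted effect of over 60% in size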
How it was run: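 Cytotoxicity was taken as a decrease in ATP (CellTiter-Glo luminescence) after 24 hr compound exposure at 37 C of LYMP2-024 lymphoblastoid cells, 2500 cells/well. Concentration-response data were fitted to the Hill equation to give AC50.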

[13] = Cell Viability - LYMP2-026 (AID 989); note: % is set by controls: 0 for no effect and ±100 for the full control effect; nearly all actives have a fitted effect of over 50% in size
How it was run: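 Cytotoxicity read as ATP-dependent luminescence (CellTiter-Glo, 30 min room temperature) after 24 h compound treatment at 37 C. LYMP2-026 lymphoblastoid line seeded at 2500 cells/well; AC50 derived by standard Hill equation.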

[14] = Cell Viability - LYMP1-002 - Assay at 24 hr (AID 993); note: % is set by controls: 0 for no effect and ±100 for the full control effect
How it was run: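 qHTS cytotoxicity at 24 h: CellTiter-Glo ATP luminescence in lymphoblastoid line LYMP1-002 incubated with compound at 37 °C. Concentration-response modeled with the Hill equation for AC50; tetraoctylammonium bromide served as positive control.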

[15] = Cell Viability - LYMP1-002 - Assay at 40 hr (AID 994);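 note: 0% = DMSO only and full inhibition = 92 µM tetraoctylammonium bromide; nearly all actives have a fitted effect of over 60% in size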
How it was run: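 Cytotoxicity was read as loss of cellular ATP (CellTiter-Glo luminescence) after 40 hr compound exposure at 37 C of 2500 LYMP1-002 lymphoblastoid cells per well. Concentration-response data were fitted with the standard Hill equation to give AC50.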

[16] = qHTS Assay for Identification of Small Molecule Inducers of Hypoxia Response (AID 2120; active = well fitted curve in the direction sought with a large enough effect in the signal ratio, with a control signal flat, not every such curve was filed as active; the % refers to the signal ratio; note: 0% is about no effect)
How it was run: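 Reporter induction read as the CCF4 blue/green (460nm/530nm) emission ratio after 2.5 h dye loading at room temperature. ME-180 HRE-beta-lactamase cells received titrated compounds for 17 h at 37 degrees Celsius; AC50 values derived.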

[17] = biological target: Estrogen receptor (Homo sapiens) (UniProt P03372); experiment: qHTS assay for small molecule antagonists of estrogen receptor alpha signaling (AID 588513; active = well fitted curve in the direction sought with a large enough effect in the signal ratio, with a control signal flat, not every such curve was filed as active; the % refers to the signal ratio; note: % is set by controls: 0 for no effect and ±100 for the full control effect)
How it was run: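 Antagonist-mode qHTS in ER-alpha-UAS-bla HEK 293 cells: compound titration, 0.5nM estradiol for 18 h, CCF4 fluorescence, Hill-derived IC50.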

[18] = biological target: Estrogen receptor (Homo sapiens) (UniProt P03372); experiment: qHTS assay for small molecule agonists of estrogen receptor alpha signaling (AID 588514; calls by dose curve;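 note: 0% = vehicle only and 100% = reference agonist; nearly all actives have a fitted effect of over 70% in size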)
How it was run: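 EC50 and efficacy came from Hill fits of beta-lactamase reporter signal (CCF4 dye, 2 h at room temperature) scaled between DMSO and 20 nM 17-beta-estradiol. Agonist mode: HEK293 ER-alpha-UAS-bla cells in charcoal/dextran-stripped serum medium, 18 h compound exposure at 37 C.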

[19] = biological target: Androgen receptor (Homo sapiens) (UniProt P10275); experiment: qHTS assay for small molecule agonists of androgen receptor signaling (AID 588515; active = well fitted curve in the direction sought with a large enough effect in the signal ratio, with a control signal flat; the % refers to the signal ratio; note: % is set by controls: 0 for no effect and ±100 for the full control effect); conditions: AR-UAS-bla HEK293, beta-lactamase ratio, agonist 16 h; active compounds read high
How it was run: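 Stimulation of an AR-responsive β-lactamase reporter in GripTite HEK293 cells was measured after 16 h compound exposure at 37 °C, via CCF4 fluorescence after 2 h RT. EC50 from Hill fits, normalized to R1881 at 30 nM.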

[20] = Cell Viability - LYMP2-006 (AID 978)
How it was run: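 In this cytotoxicity screen, the human lymphoblastoid line grew in complete medium with test compounds for 24 hr at 37 C. Cellular ATP served as the viability signal.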

Androgen receptor (Homo sapiens), sequence (P10275 whole entry, looked up): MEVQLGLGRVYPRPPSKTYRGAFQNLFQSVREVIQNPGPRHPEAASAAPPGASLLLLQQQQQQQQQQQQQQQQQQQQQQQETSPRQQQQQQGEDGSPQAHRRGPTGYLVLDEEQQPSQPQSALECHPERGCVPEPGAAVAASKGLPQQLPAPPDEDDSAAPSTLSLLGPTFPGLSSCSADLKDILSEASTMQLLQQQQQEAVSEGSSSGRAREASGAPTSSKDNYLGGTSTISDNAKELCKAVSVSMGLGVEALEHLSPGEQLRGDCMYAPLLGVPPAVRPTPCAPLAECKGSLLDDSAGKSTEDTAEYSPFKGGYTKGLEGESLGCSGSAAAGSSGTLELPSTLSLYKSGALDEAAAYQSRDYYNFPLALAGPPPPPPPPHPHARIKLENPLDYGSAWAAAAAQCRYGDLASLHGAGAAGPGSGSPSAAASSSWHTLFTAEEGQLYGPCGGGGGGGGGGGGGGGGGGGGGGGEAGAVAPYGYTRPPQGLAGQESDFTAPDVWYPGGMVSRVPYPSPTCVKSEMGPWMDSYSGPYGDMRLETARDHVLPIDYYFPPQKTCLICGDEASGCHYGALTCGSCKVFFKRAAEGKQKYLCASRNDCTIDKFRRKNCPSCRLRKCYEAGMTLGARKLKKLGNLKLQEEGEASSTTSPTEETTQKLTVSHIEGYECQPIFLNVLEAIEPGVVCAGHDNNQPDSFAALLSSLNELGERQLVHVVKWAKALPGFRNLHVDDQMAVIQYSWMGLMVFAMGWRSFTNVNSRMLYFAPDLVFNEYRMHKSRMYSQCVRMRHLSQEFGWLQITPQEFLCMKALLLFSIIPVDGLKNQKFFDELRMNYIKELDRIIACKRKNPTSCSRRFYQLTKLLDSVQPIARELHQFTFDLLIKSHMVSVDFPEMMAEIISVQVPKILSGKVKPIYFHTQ
Estrogen receptor (Homo sapiens), sequence (P03372 whole entry, looked up): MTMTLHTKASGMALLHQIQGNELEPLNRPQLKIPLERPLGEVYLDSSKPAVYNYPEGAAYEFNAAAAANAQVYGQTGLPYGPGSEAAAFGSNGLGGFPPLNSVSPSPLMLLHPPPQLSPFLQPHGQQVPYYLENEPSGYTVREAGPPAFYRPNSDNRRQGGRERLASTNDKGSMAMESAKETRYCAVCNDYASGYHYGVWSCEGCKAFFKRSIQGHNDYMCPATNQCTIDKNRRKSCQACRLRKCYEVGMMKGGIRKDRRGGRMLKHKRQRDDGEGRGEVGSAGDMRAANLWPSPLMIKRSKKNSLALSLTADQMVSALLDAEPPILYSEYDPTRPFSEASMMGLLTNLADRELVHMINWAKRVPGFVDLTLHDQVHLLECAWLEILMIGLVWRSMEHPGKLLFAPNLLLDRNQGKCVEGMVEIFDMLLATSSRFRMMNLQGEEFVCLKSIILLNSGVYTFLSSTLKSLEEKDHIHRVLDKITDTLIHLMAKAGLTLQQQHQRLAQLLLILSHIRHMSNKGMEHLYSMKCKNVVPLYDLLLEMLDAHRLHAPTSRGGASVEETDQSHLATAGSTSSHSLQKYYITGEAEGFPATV

CCC(C)(C)C(=O)O
inactive: Potency [1] | Potency [2] | Potency [3] | Potency [4] | Potency [5] | Potency [6] | Potency [7] | Potency [8] | Potency [9] | Potency [10] | Potency [11] | Potency [12] | outcome [13] | Potency [14] | Potency [15] | outcome [16] | outcome [17] | Potency [18] | activation [19] -5.44%

Cc1ccc2cccnc2c1
inactive: Potency [1] | Potency [2] | Potency [20] | Potency [3] | Potency [4] | Potency [5] | Potency [6] | Potency [7] | Potency [8] | Potency [9] | Potency [10] | Potency [11] | Potency [12] | outcome [13] | Potency [14] | Potency [15] | outcome [16] | outcome [17] | Potency [18] | activation [19] 14.8%

Nc1ccc(F)cc1F
inactive: Potency [1] | Potency [2] | Potency [3] | Potency [4] | Potency [5] | Potency [7] | Potency [8] | Potency [10] | Potency [11] | Potency [12] | Potency [14] | Potency [15] | outcome [16] | outcome [17] | Potency [18] | activation [19] 18.9%

Cc1cccc(C(=O)O)c1[N+](=O)[O-]
inactive: Potency [1] | Potency [2] | Potency [20] | Potency [3] | Potency [4] | Potency [5] | Potency [6] | Potency [7] | Potency [8] | Potency [9] | Potency [10] | Potency [11] | Potency [12] | outcome [13] | Potency [14] | Potency [15] | outcome [16] | outcome [17] | Potency [18]

CC(=O)Nc1ccccc1C
inactive: Potency [1] | Potency [2] | Potency [20] | Potency [3] | Potency [4] | Potency [5] | Potency [6] | Potency [7] | Potency [8] | Potency [9] | Potency [10] | Potency [11] | Potency [12] | outcome [13] | Potency [14] | Potency [15] | outcome [16] | outcome [17] | Potency [18]

Cc1ccco1
inactive: Potency [1] | Potency [2] | Potency [20] | Potency [3] | Potency [4] | Potency [5] | Potency [6] | Potency [7] | Potency [8] | Potency [9] | Potency [10] | Potency [11] | Potency [12] | outcome [13] | Potency [14] | Potency [15] | outcome [16] | outcome [17] | Potency [18]

BrC(Br)C(Br)Br
inactive: Potency [1] | Potency [2] | Potency [20] | Potency [3] | Potency [4] | Potency [5] | Potency [6] | Potency [7] | Potency [8] | Potency [9] | Potency [10] | Potency [11] | Potency [12] | outcome [13] | Potency [14] | Potency [15] | outcome [16] | outcome [17] | Potency [18] | activation [19] 2.87%

CCN(Cc1ccccc1)c1ccccc1
inactive: Potency [1] | Potency [2] | Potency [20] | Potency [3] | Potency [4] | Potency [5] | Potency [7] | Potency [9] | Potency [10] | Potency [11] | Potency [12] | outcome [13] | Potency [14] | Potency [15] | outcome [16] | outcome [17] | Potency [18] | activation [19] 11.1%

Cc1ccc(N(C)C)cc1
inactive: Potency [1] | Potency [2] | Potency [20] | Potency [3] | Potency [4] | Potency [5] | Potency [6] | Potency [8] | Potency [9] | Potency [10] | Potency [11] | Potency [12] | Potency [14] | Potency [15] | outcome [16] | outcome [17] | Potency [18] | activation [19] 15.4%

Nc1cc(S(=O)(=O)O)ccc1O
inactive: Potency [1] | Potency [2] | Potency [20] | Potency [3] | Potency [4] | Potency [5] | Potency [6] | Potency [8] | Potency [9] | Potency [10] | Potency [11] | Potency [12] | outcome [13] | Potency [14] | Potency [15] | outcome [16] | outcome [17] | Potency [18] | activation [19] 14.7%

O=C1NC(=O)c2cc([N+](=O)[O-])ccc21
inactive: Potency [1] | Potency [2] | Potency [20] | Potency [3] | Potency [4] | Potency [5] | Potency [6] | Potency [7] | Potency [8] | Potency [9] | Potency [10] | Potency [11] | Potency [12] | outcome [13] | Potency [14] | Potency [15] | outcome [16] | outcome [17] | Potency [18] | activation [19] -13.5%

CC(C)(O)CCC(C)(C)O
inactive: Potency [2] | Potency [20] | Potency [3] | Potency [4] | Potency [5] | Potency [6] | Potency [7] | Potency [8] | Potency [9] | Potency [10] | Potency [11] | Potency [12] | Potency [14] | Potency [15] | outcome [16] | outcome [17] | Potency [18] | activation [19] -1.56%

ClCCl
inactive: Potency [1] | Potency [2] | Potency [20] | Potency [3] | Potency [4] | Potency [5] | Potency [7] | Potency [8] | Potency [9] | Potency [10] | Potency [11] | Potency [12] | outcome [13] | Potency [14] | Potency [15] | outcome [16] | outcome [17] | Potency [18] | activation [19] 2.05%

CNC(=O)c1ccccc1
inactive: Potency [1] | Potency [2] | Potency [20] | Potency [3] | Potency [4] | Potency [5] | Potency [6] | Potency [7] | Potency [8] | Potency [9] | Potency [10] | Potency [11] | Potency [12] | outcome [13] | Potency [14] | Potency [15] | outcome [16] | outcome [17] | Potency [18]
